Screening data (PubChem)
Only a selection was taken, and hits are over-represented in it overall.
TDP1 cell noCPT: qHTS for Inhibitors of human tyrosyl-DNA phosphodiesterase 1 (TDP1): qHTS in cells in absence of CPT | 420,000 tested, 15% active | Potency, µM (top dose mostly 46.2 µM), without a hit: at the top dose activity change, negative = growth inhibition, most hits filed as inhibitors | DT40 Tdp1-/- hTDP1 cells, no CPT, ATP luminescence, 48 h; further: potency means the concentration at half of the fitted maximal effect; nearly all actives have a fitted effect of over 55% in size
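Cells were dispensed at 400 per well, compounds added by pin tool, plates incubated ≥48 hr at 37 °C, then CellTiter-Glo added for 30 min at room temperature before luminescence reading. Line: DT40 Tdp1-/- complemented with hTDP1; camptothecin omitted.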
HT1080 IDH1KD tx: HT-1080 IDH1 knockdown cell toxicity (counter line); HT-1080 IDH1 knockdown viability, ATP luminescence, 48 h; Potency, µM (titrated, usually from 46.1 µM), inactives show at the highest dose activity, negative = toxicity, hits mostly cytotoxic; 360,000 tested, 2% active; AID 686971;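 further: potency means the concentration at half of the fitted maximal effect; 0% = DMSO wells and -100% = cell-free medium wells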
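IDH1KD HT-1080 cells, 750/well, RPMI + 5% FBS; compound pinned after 2 h settling; 48 h, 37 °C; CellTiter-Glo luminescence; % activity normalised to DMSO and no-cell wells; curves fitted, classed by r2 and efficacy.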
ALOX12 inh: ALOX12 (human) lipoxygenase inhibition. P18054. 580,000 tested, 1.1% active. Potency, µM (titrated, usually from 108 µM), inactives show at the highest dose activity change, negative = inhibition, most hits filed as inhibitors. purified 12hLO, xylenol orange hydroperoxide absorbance; further: potency means the concentration at half of the fitted maximal effect
Target sequence (P18054 whole entry, looked up): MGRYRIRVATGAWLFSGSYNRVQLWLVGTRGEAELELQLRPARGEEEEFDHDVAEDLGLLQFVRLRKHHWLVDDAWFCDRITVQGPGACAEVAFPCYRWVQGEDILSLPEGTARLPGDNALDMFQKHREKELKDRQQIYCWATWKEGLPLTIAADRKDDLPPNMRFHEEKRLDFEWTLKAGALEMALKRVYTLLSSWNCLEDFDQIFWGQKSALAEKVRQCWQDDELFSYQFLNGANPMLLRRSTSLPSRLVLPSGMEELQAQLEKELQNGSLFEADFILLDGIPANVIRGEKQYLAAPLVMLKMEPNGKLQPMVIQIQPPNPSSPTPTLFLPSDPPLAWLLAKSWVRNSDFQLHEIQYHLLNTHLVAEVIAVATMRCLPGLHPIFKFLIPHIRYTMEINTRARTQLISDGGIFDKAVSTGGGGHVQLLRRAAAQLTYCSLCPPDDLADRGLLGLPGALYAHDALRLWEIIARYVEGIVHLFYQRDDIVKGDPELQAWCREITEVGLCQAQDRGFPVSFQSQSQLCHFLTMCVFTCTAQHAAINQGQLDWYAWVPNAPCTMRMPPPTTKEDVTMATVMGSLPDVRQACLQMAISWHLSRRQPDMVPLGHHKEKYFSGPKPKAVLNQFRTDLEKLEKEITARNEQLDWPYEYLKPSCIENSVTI
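Purified human 12hLO (150 nM final) in 25 mM Hepes, 0.01% Triton X-100, pH 7.0 was preincubated 15 min at room temperature with compound. Then 40 uM arachidonic acid was added, 30 min. Hydroperoxide was read by Fe-XO absorbance ratio 573/405 nm.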
HT1080NT lethal: kills 2HG-producing HT-1080-NT fibrosarcoma cells. 360,000 tested, 1.6% active. Potency, µM (highest dose often 46.1 µM), for inactives: top-dose activity, negative = less viability, actives largely listed as cytotoxic. HT-1080-NT fibrosarcoma viability, CellTiter-Glo ATP luminescence, 48 h;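 further: NT is the 2HG producing partner of a matched IDH1 knockdown line; potency means the concentration at half of the fitted maximal effect; 0% = DMSO-treated cells and -100% = media-only wells without cells; nearly all actives have a fitted effect of over 55% in size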
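Fibrosarcoma NT cells, 750 per well in 5% FBS RPMI, were exposed to compound for 48 hours. Viability: CellTiter-Glo luminescence.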
DT40 TDP1 CPT: DT40-hTDP1 cell growth loss with CPT | chicken DT40 Tdp1-/-;hTDP1 cells + 20 nM CPT, ATP luminescence, 48 h | Potency, µM (titrated, usually from 46.2 µM), for inactives: at the highest dose activity change, negative = growth inhibition, actives largely listed as inhibitors | 420,000 tested, 12% active | AID 686979; further: potency means the concentration at half of the fitted maximal effect; nearly all actives have a fitted effect of over 55% in size
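Chicken DT40 Tdp1-/- cells stably complemented with human TDP1 were seeded at 400 cells/well in medium containing 20 nM camptothecin, exposed to pin-transferred compounds, and grown at 37 °C for at least 48 hr. Viability was read as ATP luminescence.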
IL-1B inflam inh: inflammasome signaling inhibition, IL-1 beta readout; THP-1 LPS/ATP IL-1B secretion, AlphaLISA, 16 h; hits give low values; activity change, % at 57.5 µM; 360,000 tested, 4.7% active; in the data active means activity change below about -50%; inconclusive means mostly about -30% to -49%
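Secreted IL-1B measured by AlphaLISA bead assay after 16 h compound exposure of THP-1 cells; compounds (final up to 57.5 uM) added 1 h before LPS (250 ng/mL) and ATP (1.25 mM) stimulation; lower signal means less secretion.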
Active calls of the source: *; i = inactive; u = inconclusive; x = no result shown; ! = not active in a repeat; [ ] = remark or other dose. Unless noted, the call rests on the fitted dose curve; in most records, active means well fitted curve in the direction sought with a large enough effect; inconclusive means small, poorly fitted or top-dose-only effect, or another doubt; inactive means no such curve, though single readings can be large; an effect the other way counts as inactive or inconclusive. Unless noted, on the % scale 0 is the no-effect control and ±100 the full control effect.

SMILES	TDP1 cell noCPT	HT1080 IDH1KD tx	ALOX12 inh	HT1080NT lethal	DT40 TDP1 CPT	IL-1B inflam inh
Cc1cn2c(C(=O)c3ccccc3)c(-c3ccccc3)cc2cc1-c1ccccc1	x	x	-18%	x	x	x
CC(C)(C)C(=O)Nc1ccc2nc(SCc3ccccc3)sc2c1	21µM*	x	-14%	x	u	x
C[C@@H](Oc1cc(-n2cnc3ccc(CN4CCN(C)CC4)cc32)sc1C(N)=O)c1ccccc1C(F)(F)F	x	x	-15%[57.4 µM]	x	x	x
CC(=O)Nc1cccc(-c2cc(NC=O)c3ncc(-c4cccc(C(C)=O)c4)n3c2)c1	21µM*	u	-2%	u	u	192
Cc1ccc(CNC(=O)c2ccc(NC(=O)c3cc4c(=O)[nH]c(C)cn4n3)cc2)cc1	x	x	1%	x	x	x
Cc1cccc(NC(=S)NC(NC(=O)OCc2ccccc2)C(Cl)(Cl)Cl)c1 (configuration not stated)	u	u	-29%	u	23µM*	-3
CCC(C)Sc1ccc([C@H]2N[C@@](CC(C)C)(C(=O)OC)[C@H]3C(=O)N(CC)C(=O)[C@@H]23)cc1 (some centres not stated)	u	7%	-13%	8%	u	0
Cc1ccc2nc(-c3ccc(F)cc3)c(Cc3cccc(Cl)c3)n2c1	26µM*	u	-6%	u	21µM*	-1
CCN1CCN(C(=O)c2ccccc2Nc2ccc(SC(F)F)cc2)CC1	-22%	-9%	u	-11%	-9%	u
Cc1ccc2oc(=O)c3cc(C(=O)Nc4ccc(F)cc4F)sc3c2c1	26µM*	x	-44%	x	u	x
CCN(CCNCC(O)COc1ccccc1C(C)C)c1cccc(C)c1 (configuration not stated)	18µM*	18µM*	u	21µM*	u	-104*
COc1ccc(-c2nc3sc(CCNC(=O)Cc4ccc(F)cc4)c(C)n3n2)cc1	16µM*	x	-24%	x	16µM*	x
Cn1nc([N+](=O)[O-])nc1Oc1ccccc1F	-6%	-2%	16%	12%	-2%	-2
Cc1cccn2cc(CSc3nnc4c(Cl)cc(C(F)(F)F)cn34)nc12	x	x	-38%	x	x	x
CCCc1cc(=O)[nH]c(SCc2nnc(-c3cc(OC)c(OC)c(OC)c3)o2)n1	x	x	1%	x	x	x
O=Cc1cc(Cl)c(O)c(Cl)c1	x	x	49%	x	x	x
COc1cc(NC(=O)CC2C(=O)N(c3ccccc3)C(=O)N2Cc2ccc(F)cc2)cc(OC)c1 (configuration not stated)	15µM*	x	-19%	x	13µM*	x
O=C(C1CCN(Cc2ccc(Cl)cc2)CC1)N1CCN(C(c2ccccc2)c2ccccc2)CC1	12µM*	u	u	u	u	-53*
CNC(=O)NC(=O)CN1CCN(c2oc(C3CC3)nc2C#N)CC1	x	x	3%	x	x	x
CC(=O)N(Cc1cccnc1)c1nc2c(F)cc(F)cc2s1	u	x	-20%	x	u	x
CCc1ccccc1N/C=C(\C#N)c1nc(-c2ccc(C)cc2)cs1	x	x	1%	x	x	x
N#C/C(=C(/O)COC(=O)CCc1ccc(S(=O)(=O)N2CCOCC2)cc1)c1nc2ccccc2[nH]1	13µM*	4%	0%	10%	16µM*	44
COc1ccc(C(=O)N2C[C@@H](Oc3ccccc3)C[C@H]2C(=O)N2CCOCC2)c(OC)c1	x	x	7%	x	x	x
CN1C(=O)C2C(c3ccc(N(C)C)cc3)NN(Cc3ccccc3)C2C1=O (configuration not stated)	-8%	0%	-17%	-20%	2%	-3
COc1ccc(N(C(C)C(=O)N(Cc2ccccc2)Cc2ccccc2)S(C)(=O)=O)cc1 (configuration not stated)	x	x	4%	x	x	x
SMILES	TDP1 cell noCPT	HT1080 IDH1KD tx	ALOX12 inh	HT1080NT lethal	DT40 TDP1 CPT	IL-1B inflam inh
Cn1c(NCCCN2CCOCC2)nc2c1c(=O)n(Cc1ccc(Cl)cc1Cl)c(=O)n2C	u	-30%	0%	-14%	23µM*	11
CN(C(=O)C1CCCN(c2ncnc3c2nc2n3CCCCC2)C1)c1ccccc1F (configuration not stated)	12µM*	x	-3%	x	23µM*	x
CCCCCc1ccc(-c2ccc(C(C)=O)cc2)cc1	x	x	-9%	x	x	x
O=C1c2ccccc2N(Cc2ccc(Cl)cc2)C2=NCCN12	-4%	7%	-1%	16%	-26%	-4
CCCCCCCCCCOC(=O)Cn1c(COc2ccc(OC)cc2)[n+](C)c2ccccc21	2.6µM*	13µM*	x	21µM*	2.6µM*	-108*!
Cc1ccsc1C(=O)N1CCN(c2cc(-c3ccc(Cl)cc3)[nH]n2)CC1	x	x	49%	x	x	x
COc1ccc2[nH]cc(CCNc3ncnc4ccc(-c5cccnc5)cc34)c2c1	23µM*	x	-7%	x	15µM*	x
Clc1ccc(-c2nc3nc4ccccc4nc3n2Cc2ccco2)cc1	16µM*	7%	u	22%	u	5
CCOc1cc(/C=C/c2cc(C(=O)O)c3cc(C)ccc3n2)ccc1O	x	x	4%	x	x	x
O=C(NCCc1ccccc1)c1ccc(=O)oc1	-14%	9%	0%	20%	-15%	-8
COc1ccc(-c2cc(NC=O)c3ncc(-c4cccc(C(C)=O)c4)n3c2)cc1	18µM*	u	u	-28%	u	53
COc1ccc(C(=O)NC(=S)NNC(=O)c2cccc(C)c2)cc1	23µM*	u	u	-22%	26µM*	40
COC(=O)c1cc(NC(=S)NCc2ccc(Cl)cc2)cc(C(=O)OC)c1	u	u	45µM*	u	16µM*	-5
O=C1NC(=NC2CCCCC2)C2(CCCN([S+](=O)([O-])c3cccc(C(F)(F)F)c3)C2)N1c1cccnc1 (configuration not stated)	x	x	72%	x	x	x
COc1ccc(OC)c(NC(=O)c2ccc(OCC(=O)N3CCOCC3)c(OC)c2)c1	u	0%	-18%	12%	-29%	-21
CCOC(=O)c1nc(NCc2ccc(F)cc2)c2ccccc2n1	x	x	10%	x	x	x
O=C(NCC(c1ccco1)N1CCCCC1)c1cc2ccccc2oc1=O (configuration not stated)	x	x	-1%	x	x	x
Cl/C(=C/c1ccc(Cl)cc1)c1ncc(-c2ccc(Cl)cc2)o1	x	x	35µM*	x	x	x
COc1cccc(-c2noc(CC3CCN(C(=O)CCCc4ccccc4)CC3)n2)c1	x	x	-5%	x	x	x
